SMILES strings stand for the structures. “And” between values parts separate entries of the source, which are not always exact repeats. Identical values can stand only once. Compounds without any hit were thinned out: in the full panel of roughly 83,000, 20% have a hit.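 In brief: 96-well plates, 48 h treatment, single concentration, percent growth endpoint.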 Values without a mark were called inactive. The source made the active and inactive calls. How the source made its calls: active means growth percent below 10; inactive means the rest.

The values that follow come from PubChem BioAssay (NCI).

The experiment deals with BT-549 breast. Put plainly: NCI-60 one-dose screen, 48 h (100 = growth as untreated, 0 = no growth, -100 = all killed). To be noted: 10 µM unless noted.
For `C=C(CN1CC=CCC1)[C@@H]1CC[C@]2(COC(C)=O)CC[C@]3(C)[C@H](CC[C@@H]4[C@@]5(C)CC[C@H](O)C(C)(C)[C@@H]5CC[C@]43C)[C@@H]12`, the growth is 106%.

Turning to `Cc1c(O)c(O)cc2c3c(oc12)CC(c1ccc2c(c1)OCO2)CC3=O` (stereo unspecified), the growth is 74.6%. As to `O=c1c2c([nH]c3ccccc13)CCCC2`, the growth was 106% and 59%. As for `Clc1ccc(/C=N\N2CCCCCC2)cc1`, the figure is 105% and 90.4%; as for `CCOC(=O)c1nc2c3ccccc3cnn2c1C(=O)c1ccc(OC)cc1`, 98.2%; as for `COc1ccc(-c2nn3c(-c4cc(F)c(Cl)cc4Cl)nnc3s2)cc1`, 54.3%. As for `O=C1C(=C(O)c2ccccc2)C(=O)c2ccccc21`, the figure is 95.7%. Take `O=C(Nc1ccccc1C(=O)N/N=C(\c1ccccc1)c1ccccn1)c1ccccc1`: the growth was 31.3%.

Turning to `COc1cc(-c2[nH]ncc2Nc2ccc(Cl)cc2)cc(OC)c1OC`, the growth was 29.8%.

Turning to `O=C([C@H]1C[C@H]1c1ccc(S(F)(F)(F)(F)F)cc1)N1CCN(c2cc(Cl)ccc2C(F)(F)F)CC1`, the growth is 106%. The result for `Clc1ccc2c(NCCN3CCN(c4ccnc(N5CCCC5)n4)CC3)ccnc2c1` reads 75.8%; that for `Cn1c(=O)c2c(nc(Nc3cc(=O)[nH]c(=O)[nH]3)n2Cc2ccccc2)n(C)c1=O`, 98.2%; that for `Cc1ccc(S(=O)(=O)OC[C@@]2(C)CC[C@]3(C)CC[C@]4(C)C(=CC[C@@H]5[C@@]6(C)CCCNC(C)(C)[C@@H]6CC[C@]54C)[C@@H]3C2)cc1`, 76.5%. The result for `Cc1nc(-n2[nH]c(=O)ccc2=O)sc1N=Nc1ccccc1` reads 95.7%; that for `CCCCC#Cc1c(/C=C(\CCCC)SCC)n(C)c(=O)[nH]c1=O`, 100%; that for `O=C(CCN1CCOCC1)Nc1cccc(-n2cc(-c3ccncc3)c(-c3ccc(Cl)c(O)c3)n2)c1`, 11.6%. As for `CCOC(=O)c1cnn(CC(O)CC)c1NC(=O)NCc1ccccc1C(F)(F)F` (stereo unspecified), the figure is 84.4%. Consider `O=C(Nc1cc(C(F)(F)F)cc(C(F)(F)F)c1)c1cc(Cl)ccc1O`, for which the growth was -31.5% (active).

Take `O=C(N/N=C/c1ccc(O)cc1O)c1cccc(Nc2ccnc(C(F)(F)F)c2)c1`: the growth was 42.3%.

With `O=S(=O)(Nc1ccc(F)cc1)c1ccc(-c2cnc(C3CC3)o2)cc1`, the growth was 52.8%. The result for `Nn1c(-c2ccc(Cl)cc2)nc2c(-c3ccc(Cl)cc3)nc3ccc(Cl)cc3c2c1=O` reads 45.1%.

As for `COc1ccc2c(c1)oc1c(C)c3c(c(C)c12)C(=O)N(Nc1ccccc1)C3=O`, the growth was 91.6%.

With `Cc1cnc(C(=O)NNc2nc3sc4c(c3c(=O)[nH]2)C(C)CCC4)cn1` (stereo unspecified), the growth was 39.5%.

As to `COC(=O)c1nc(-c2ccc(C)cc2)oc1Sc1ccc(C)cc1`, the growth is 101%. For the molecule `O=C1OCC2=C1C(c1cccc(C(F)(F)F)c1)c1cc3c(cc1N2CCO)OCCO3` (stereo unspecified), the growth was 41.7%. The result for `C=C(CNCCc1ccc(O)cc1)[C@@H]1CC[C@]2(CO)CC[C@]3(C)[C@H](CC[C@@H]4[C@@]5(C)CCC(NCCc6ccc(O)cc6)C(C)(C)[C@@H]5CC[C@]43C)[C@@H]12` (stereo partly specified) reads -79.7% (active).
